# In PubChem BioAssay (NCI):
# “And” between values parts separate entries of the source, which are not always exact repeats. Identical values can stand only once. About 79,000 compounds went through this panel and 15% of them were active in at least one assay; those are over-represented in the sample as a whole. A number with no mark means an inactive call. The source made the active and inactive calls. No stated cut-off is given here; in the data, active means growth inhibition above about 70%; inactive means the rest.
# Columns and labels:
# [1] = NCI Yeast Anticancer Drug Screen. Data for the rad50 strain (AID 155);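 further: 0% = growth of vehicle-only cultures of the same strain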; conditions: S. cerevisiae rad50 strain growth inhibition, hits give high values
# Method in brief: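 Growth of the mutant yeast was measured after compound exposure and referenced to vehicle-treated cultures.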
# [2] = NCI Yeast Anticancer Drug Screen. Data for the mec2-1 strain (AID 157); conditions: S. cerevisiae mec2-1 strain, hits give high values
# Method in brief: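 Strain: mec2-1 (DNA repair/cell cycle alteration). Compound exposure, then growth measured; inhibition expressed relative to vehicle.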
# [3] = NCI Yeast Anticancer Drug Screen. Data for the sgs1 mgt1 strain (AID 161);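 further: 0% = growth of cultures given vehicle only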; conditions: S. cerevisiae sgs1 mgt1 strain, hits give high values
# Method in brief: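 Read-out: growth inhibition vs vehicle controls. Cells: mutant yeast strain deficient in DNA damage repair.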
# [4] = NCI Yeast Anticancer Drug Screen. Data for the cln2 rad14 strain (AID 165);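 further: 0% = growth equal to vehicle treated cultures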; conditions: S. cerevisiae cln2 rad14 strain, hits give high values
# Method in brief: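 Compounds are applied to the cln2 rad14 yeast strain, and growth is then compared with that of vehicle-treated cultures to give inhibition.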
# [5] = NCI Yeast Anticancer Drug Screen. Data for the bub3 strain (AID 167); conditions: S. cerevisiae bub3 mutant strain, hits give high values
# Method in brief: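 Whole-cell yeast assay. The mutant strain was incubated with compounds, and growth inhibition was determined by comparison with vehicle-treated cells.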
# [6] = NCI Yeast Anticancer Drug Screen. Data for the mlh1 rad18 strain (AID 175); conditions: S. cerevisiae mlh1 rad18 strain growth inhibition, hits give high values
# Method in brief: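 Read-out is yeast growth inhibition, calculated against vehicle-only controls. The compound was applied to a strain engineered with DNA damage repair alterations.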
# [7] = at 5.0 µM (retest, dose inferred, filed as 0.5)
# [8] = at 50.0 µM (retest, dose inferred, filed as 5.0)
SMILES,"growth inhibition [1, 7]","growth inhibition [1, 8]",growth inhibition ([1]; at 50.0 µM),"growth inhibition [2, 7]","growth inhibition [2, 8]",growth inhibition ([2]; at 50.0 µM),"growth inhibition [3, 7]","growth inhibition [3, 8]",growth inhibition ([3]; at 50.0 µM),"growth inhibition [4, 7]","growth inhibition [4, 8]",growth inhibition ([4]; at 50.0 µM),"growth inhibition [5, 7]","growth inhibition [5, 8]",growth inhibition ([5]; at 50.0 µM),"growth inhibition [6, 7]","growth inhibition [6, 8]",growth inhibition ([6]; at 50.0 µM)
C=CCN1C(=O)NC(=O)/C(=C/c2c3ccccc3cc3ccccc23)C1=O,58%,98% (active),69.2%,85% (active),98% (active),47.7%,66%,99% (active),82.2% (active),48%,98% (active),-22.6%,83% (active),96% (active),88% (active),79% (active),99% (active),85% (active)
[C](#Cc1ccccc1)[Hg][C]#Cc1ccccc1,65%,99% (active),98.8% (active),94% (active),99% (active),98.8% (active),94% (active),100% (active),99% (active),26%,99% (active),84.9% (active),21%,99% (active),98.3% (active),24%,99% (active),98.8% (active)
O=c1c(O)c(-c2ccccc2)oc2ccccc12.[Pb],3%,97% (active),94.7% (active),-2%,97% (active),92.6% (active),6%,24%,98.4% (active),-2%,98% (active),47.8%,-6%,98% (active),96.2% (active),8%,98% (active),98.1% (active)
O=c1oc2ccccc2c(O)c1C(C/C(CCN1CCCC1)=N\Nc1ccccc1)c1ccccc1 (configuration not stated),3%,3%,86.3% (active),-2%,-2%,80.7% (active),1%,1%,87.8% (active),8%,8%,81.3% (active),-13%,-13%,81.7% (active),-6%,-6%,83.9% (active)
C[As](C)SCCC(CCCCC(=O)O)S[As](C)C (configuration not stated),27%,38%,66.2%,27%,32%,47%,2%,-69%,78.3% (active),5%,-52%,37.4%,2%,-42%,76.5% (active),39%,65%,25.4%
CN(C)CCN(C)P12(Oc3ccccc3O1)Oc1c(Cl)c(Cl)c(Cl)c(Cl)c1O2,-8%,6%,99% (active),9%,14%,99.2% (active),-10%,9%,99% (active),-19%,22%,99.1% (active),-10%,12%,99.1% (active),0%,16%,97.6% (active)
CC(=O)[O-].[Zn].c1ccc(/C(=N\Nc2ccccn2)c2ccccn2)cc1,29%,66%,41.9%,37%,61%,9.8%,38%,83% (active),23.8%,26%,78% (active),13.8%,44%,86% (active),34.6%,36%,68%,41.1%
[Cl][Hg].c1ccc([As]c2ccc(-c3ccccc3)cc2)cc1 (configuration not stated),99% (active),90% (active),99% (active),99% (active),92% (active),99.4% (active),100% (active),93% (active),99.2% (active),99% (active),91% (active),99% (active),99% (active),92% (active),98.5% (active),100% (active),92% (active),99% (active)
O=S(=O)([O-])[O-].[OH3+].[OH3+].[OH3+].[Ru+2].c1ccccc1,-39%,-9%,88.8% (active),-1%,-2%,92.2% (active),-15%,20%,90.5% (active),-9%,15%,89.6% (active),-11%,42%,90.7% (active),-38%,30%,87.5% (active)
[Au+].c1c[n-]cn1.c1ccc([PH+](c2ccccc2)c2ccccc2)cc1,99% (active),98% (active),97.9% (active),99% (active),98% (active),98% (active),99% (active),98% (active),96.2% (active),98% (active),97% (active),93.6% (active),98% (active),98% (active),97.2% (active),99% (active),98% (active),97.7% (active)
COC1OC(COC(C)=O)C(OC(C)=O)C(OC(C)=O)[CH]1[Hg][I] (configuration not stated),99% (active),99% (active),99.2% (active),99% (active),99% (active),99.6% (active),100% (active),100% (active),99.6% (active),99% (active),99% (active),98.9% (active),99% (active),99% (active),99.3% (active),99% (active),99% (active),99.2% (active)
COC1=C(C)C(=O)c2c(c(COC(N)=O)c3n2CC2C3N2C)C1=O (configuration not stated),37%,65%,93% (active),2%,52%,95.3% (active),30%,74% (active),73.8% (active),-8%,72% (active),87.1% (active),8%,27%,78.1% (active),13%,93% (active),96% (active)
CCOc1c(Br)cc(/C=C/[N+](=O)[O-])cc1OC,44%,98% (active),69.8%,61%,98% (active),75.5% (active),32%,98% (active),84% (active),45%,92% (active),77% (active),61%,99% (active),79% (active),58%,98% (active),90.5% (active)
c1cc2c(c(NC3=NCCN3)c1)CCCC2,12%,18%,-12.2%,1%,-17%,-18.9%,1%,12%,-7%,-21%,-4%,33.1%,-26%,-7%,-9.9%,2%,13%,7.65%
CC(=O)C(Br)C(C)=O.CC(=O)C(Br)C(C)=O.CC(=O)C(Br)C(C)=O.[Rh],4%,-2%,99.2% (active),-22%,1%,99.6% (active),-1%,0%,99.6% (active),4%,4%,93.7% (active),1%,-7%,99.4% (active),6%,-18%,99.2% (active)
Nc1nc(N)c(-c2ccc(Cl)c(Cl)c2)c(CCc2ccc(CNC(=O)c3ccc(S(=O)(=O)F)cc3)cc2)n1,-4%,87% (active),46.7%,3%,66%,96.5% (active),6%,98% (active),44%,-14%,88% (active),74.6% (active),-17%,54%,68.9%,22%,96% (active),76.2% (active)
CCOC(=O)C(NC(=O)C(Cc1ccc(N(CCCl)CCCl)cc1)NC(C)=O)C(C)C (configuration not stated),-4%,-9%,17.5% and 11.7%,-1%,-1%,11.3% and -1.25%,-5%,7%,37.2% and -1.2%,-1%,-2%,67.7% and -2.95%,-2%,-2%,19.1% and -22.9%,-4%,-1%,18.9% and -0.25%
COc1ccc(/C=C/[N+](=O)[O-])c(OC)c1OC,43%,50%,84.5% (active),52%,55%,92.5% (active),48%,100% (active),93.2% (active),50%,99% (active),54%,69%,99% (active),91.8% (active),39%,48%,87.8% (active)
O=[N+]([O-])c1ccc(O)c(CCl)c1,6%,41%,16.5%,-1%,22%,1.6%,0%,36%,20.9%,0%,5%,-4.15%,3%,18%,8.65%,4%,59%,76.2% (active)
